Sampled rows, rich in hits. Any-hit rate of the full collection: about 11%.
PNC inhibitor = inhibitors of perinucleolar compartment assembly | PC3M PTB-GFP, PNC prevalence imaging, 16 h; active compounds read low | activity change (PNC), negative = inhibition, % at 10 µM | hit rate 3.1% among 140,000 | AID 2417;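 active = readout at or below -70, meaning at least 70% loss of cells showing the perinucleolar compartment, a nuclear body marking cancer cells; inconclusive = readout between -30 and a set limit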;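 note: plate controls were DMSO wells for no effect and camptothecin positive control wells for full effect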
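PC3M cells stably expressing PTB-GFP, 750–1000 cells/well, treated 16 h at 37 °C with compound (23 nl of library stock), in duplicate. After paraformaldehyde fixation and Hoechst stain, imaged at 20x; PNC prevalence scored by image analysis.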
HTT ATP protect = Huntington cell model cytoprotection by ATP luminescence; PC12 HTT-Q103 induced, cytoprotection, ATP luminescence, 40 h; Potency, µM (top dose mostly 56.4 µM), for the others: cytoprotection (ATP increase), usual class: activators; hit rate 0.14% among 230,000; active = well fitted curve in the direction sought with a large enough effect; inconclusive = small, poorly fitted or top-dose-only effect, or another doubt; inactive = no such curve, though single readings can be large; an effect the other way counts as inactive or inconclusive; note: potency is the fitted concentration of half-maximal effect; % of control where 0% means no effect; nearly all actives have a fitted effect of over 45% in size
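PC12 cells stably carrying ecdysone-inducible Htt exon 1 (Q103)–GFP were induced with 100 nM tebufenozide (final) alongside library compounds in a dose series. Cytoprotection was scored as retained ATP by ATPlite luminescence.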
HPGD block = HPGD (human) dehydrogenase inhibition. hit rate 4.3% among 150,000. purified HPGD, NADH fluorescence kinetic, PGE2 substrate. P15428. Potency, µM, without a hit: at the highest dose activity change, negative = inhibition, hits mostly inhibitors; note: potency is the fitted concentration of half-maximal effect; % is set by controls: 0 for no effect and ±100 for the full control effect
Target sequence (P15428 whole entry, looked up): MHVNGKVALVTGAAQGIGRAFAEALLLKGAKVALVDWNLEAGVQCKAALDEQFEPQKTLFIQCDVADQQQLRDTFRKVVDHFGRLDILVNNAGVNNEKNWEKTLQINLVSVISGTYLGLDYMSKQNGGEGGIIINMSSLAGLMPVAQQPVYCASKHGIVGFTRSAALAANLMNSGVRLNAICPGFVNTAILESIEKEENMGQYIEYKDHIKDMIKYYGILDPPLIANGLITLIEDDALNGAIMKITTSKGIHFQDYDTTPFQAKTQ
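20 nM HPGD preincubated 15 min at room temperature with compound in 50 mM Tris-HCl pH 8, 0.01% Tween 20. Started with 1 mM NAD+ and 30 uM prostaglandin E2; NADH fluorescence (360/450 nm) read 5 times over 30-s intervals, last minus first.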
HTT aggregate = inhibitors of mutant huntingtin aggregate formation in PC12 cells; Potency, µM (highest dose often 46.1 µM), for inactives: top-dose activity change, negative = inhibition, usual class: inhibitors; AID 1688; PC12 HttQ103-GFP aggregates, Acumen cytometry, 40 h; hit rate 1.1% among 220,000; active = well fitted curve in the direction sought with a large enough effect; inconclusive = small, poorly fitted or top-dose-only effect, or another doubt; inactive = no such curve, though single readings can be large; an effect the other way counts as inactive or inconclusive; note: potency is the fitted concentration of half-maximal effect; % is set by controls: 0 for no effect and ±100 for the full control effect; nearly all actives have a fitted effect of over 60% in size
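Steps: seed 1500 PC12 HTTQ103-GFP cells/well; add tebufenozide, 100 nM final; add compound titration; add ATPLite reagent; quantify GFP aggregates by laser scanning cytometry.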
ALDH1A1 inh = blocks purified human ALDH1A1 activity | Potency, µM (highest dose often 75.3 µM), for inactives: at the top dose activity, negative = inhibition, actives largely listed as inhibitors | AID 1030 | hit rate 7.3% among 220,000 | Purified ALDH1A1, NADH fluorescence, propionaldehyde substrate;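 note: potency is the fitted concentration of half-maximal effect; plate controls were no enzyme wells and a reference inhibitor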
Target sequence (P00352 whole entry, looked up): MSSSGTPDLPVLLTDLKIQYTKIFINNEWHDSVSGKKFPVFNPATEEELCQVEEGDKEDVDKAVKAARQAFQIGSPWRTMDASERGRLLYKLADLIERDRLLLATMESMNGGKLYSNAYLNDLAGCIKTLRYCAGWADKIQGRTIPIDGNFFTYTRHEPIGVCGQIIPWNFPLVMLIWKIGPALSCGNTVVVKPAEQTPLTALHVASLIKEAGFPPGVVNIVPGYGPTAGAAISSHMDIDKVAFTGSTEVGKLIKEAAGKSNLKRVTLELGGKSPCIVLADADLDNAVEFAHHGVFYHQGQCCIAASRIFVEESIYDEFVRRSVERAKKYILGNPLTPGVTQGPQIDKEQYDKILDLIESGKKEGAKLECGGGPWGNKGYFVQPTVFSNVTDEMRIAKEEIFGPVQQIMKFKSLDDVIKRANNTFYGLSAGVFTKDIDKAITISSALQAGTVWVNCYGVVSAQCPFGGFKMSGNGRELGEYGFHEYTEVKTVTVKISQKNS
RGS12 GoLoco inh = inhibitors of human Gai1-RGS12 GoLoco interaction (red fluorophore); P63096; Gai1:RGS12 GoLoco peptide FP, rhodamine, 10 min; Potency, µM (titrated, usually from 61.6 µM), inactives show at the highest dose activity, negative = inhibition, most hits filed as inhibitors; hit rate 0.44% among 230,000; AID 880; active = well fitted inhibition curve with a large enough effect, not every such curve was filed as active; inactive = no such curve, though single readings can be large or run the other way; note: potency is the fitted concentration of half-maximal effect; % is set by controls: 0 for no effect and ±100 for the full control effect; nearly all actives have a fitted effect of over 30% in size
Numbers without * were called inactive; ? = inconclusive; · = no result shown; [ ] = remark or other dose. Unless noted, calls come from the whole dose curve; as a rule, active = well fitted inhibition curve with a large enough effect (not every such curve was filed as active); inconclusive = small, poorly fitted or top-dose-only effect, or another doubt; inactive = no such curve, though single readings can be large or run the other way.

SMILES	PNC inhibitor	HTT ATP protect	HPGD block	HTT aggregate	ALDH1A1 inh	RGS12 GoLoco inh
COCCn1c(SCC(=O)N2CCCc3ccccc32)nc2c(c1=O)SC(C)C2 (centres undefined)	-108*	-1%[10 µM]	-19%	?	20µM*	2%
Cc1ccc(OC(=O)Nc2ccccc2)cc1	·	14%[10 µM]	·	5%	0%	1%
O=S(=O)(Nc1cc(Sc2cccc3cccnc23)c(O)c2ccccc12)c1ccc(F)cc1	-118*	·	1.3µM*	22µM*	28µM*	-6%
Cc1c(N=C=O)cccc1N=C=O	·	-5%	-5%	·	7%	-5%
Cc1ccc(C2(O)CN(c3ccccc3C)C3=[N+]2CCS3)cc1 (centres undefined)	16	20%[10 µM]	-1%	-20%	20µM*	2%
Cn1cccc1CC(=O)N/N=C\c1cccs1	9	14%	?	15%	-9%	9%
Cc1nn(-c2ccccc2)c(Cl)c1C(=O)NCc1cccs1	?	-4%[10 µM]	10µM*	19%	-1%	12%
Cn1c(=O)c(CCc2ccccc2)nc2cnc(N3CCOCC3)nc21	·	?	·	·	?	39%
CC(=O)[C@@H]1[C@@H]2C(=O)N(Cc3ccccc3)C(=O)[C@@H]2C2c3ccccc3C=CN21 (some centres undefined)	-19	-32%	?	-2%	20µM*	29%
OCc1ccncc1.OCc1ccncc1.[Cl][Pt]([Cl])([Cl])[Cl]	·	1%[10 µM]	?	·	2.8µM*	6%[14.2 µM]
CC1=N/C(=C\c2ccc([N+](=O)[O-])cc2)C(=O)N1c1cc(Cl)ccc1C	71	12%	-21%	-16%	11µM*	24%
CC1(C)CC(=O)C2=C(C1)OC(c1cccs1)C(C#N)=C2N (centres undefined)	-3	-8%	-16%	12%	11µM*	-5%
CC(=O)N1CCC2(CC1)CN(c1ccccc1)C2	·	15%	-7%	·	16µM*	-15%
Cc1ccc(-c2ccc(/C=N/N=C3/NC(=O)C(CC(=O)O)S3)o2)c([N+](=O)[O-])c1 (centres undefined)	-10	-11%	18µM*	-6%	-4%	9%
CC(=O)Nc1ccc2nc(-c3ccc(Br)o3)[nH]c2c1	38	18%[0.074 µM]	-22%	12%	32µM*	4%
Cc1ccc(S(=O)(=O)N2CCOCC2)cc1NC(=O)COC(=O)CNC(=O)c1ccc(Oc2ccccc2)cc1	?	41%[0.074 µM]	-11%	-4%	-11%	5%
O=C(N/N=C/C=C/c1ccc([N+](=O)[O-])cc1)c1cccs1	61	14%	16µM*	8%	-12%	22%
COc1ccc(C(=O)NNC(=O)CNC(=O)C2CCCCC2)cc1	·	9%	·	7%	-4%	-5%
COc1cccc(CN(C)CC(=O)Nc2sc3c(c2C#N)CCC3)c1OC	·	17%[10 µM]	·	?	25µM*	14%
Cc1ccccc1-c1nc(NCc2cccnc2)c2ccccc2n1	·	4%	-24%	·	22µM*	-11%
NC(=O)c1c(NC(=O)CCCn2cnc([N+](=O)[O-])n2)sc2c1CCCC2	·	·	·	19%	1.6µM*	9%
CCN1C(=O)c2cccc3c(S(=O)(=O)Nc4ccccn4)ccc1c23	33	-38%	-5%	12%	7.9µM*	10%
CCC(=O)c1ccc(OCC(=O)NCC2(N3CCCCC3)CCCCC2)cc1	·	-49%	·	-3%	3%	5%
Nc1ncnc2c1cnn2-c1ccccc1	6	-4%	-29%	-8%	?	-9%
COCCCN1C(=O)c2ccc(C(=O)Nc3ccccc3OC)cc2C1=O	?	-4%	-10%	-6%	?	5%
SMILES	PNC inhibitor	HTT ATP protect	HPGD block	HTT aggregate	ALDH1A1 inh	RGS12 GoLoco inh
C/C(CCN1CCCc2nc(C)c(C)cc21)=N\O[C@@H](C)c1cn([C@@H]2COC[C@@H]2O)nn1	·	-8%[10 µM]	·	·	?	·
COc1cc2cccc(OC)c(=O)c2c(O)c1OC	-23	-22%[10 µM]	-1%	19%	9%	10%
CCCCN=C(NNc1ccc(Br)cc1)C(=O)OCC	?	-4%[10 µM]	-27%	-10%	14µM*	-6%
O=C(CNC(=O)c1ccco1)N/N=C/c1ccc(O)c([N+](=O)[O-])c1	2	2%[10 µM]	-21%	-25%	-1%	4%
C=CCC1C=CC(OC(=O)OCC)C(COC(=O)OCC)O1 (centres undefined)	·	-7%[10 µM]	·	·	11%[13.5 µM]	·
COc1ccc(-c2nc3cnc(OC)nc3n(-c3ccc(OC)cc3)c2=O)cc1	·	-79%	·	·	?	-5%
Cc1cc(C)nc(N2N=C(C(C)(C)C)CC2=O)n1	18	-2%	-4%	-26%	6.3µM*	12%
O=C(Nc1ccccc1)N1CC[C@@]2(CCCN(C(=O)c3ccco3)C2)C1	·	15%	-6%	·	?	-5%
COc1ccc(OCCSc2nnnn2C2CCCCC2)cc1	?	10%[10 µM]	-15%	-5%	22µM*	3%
C=CCn1c(SCC(=O)Nc2sc3c(c2C#N)CCC3)nnc1C1COc2ccccc2O1 (centres undefined)	?	-22%	-23%	5%	?	124%
O=C(COC(=O)/C=C/c1cccs1)NC(c1ccccc1)c1ccccc1	-119*	18%[10 µM]	-3%	-8%	10%	4%
Cc1ccc(-c2n[nH]c(=S)n2/N=C/c2cccn2C)cc1	24	-12%	8.9µM*	2%	-16%	1%
O=S1(=O)OC(c2ccc(O)cc2)(c2ccc(O)cc2)c2ccccc21	·	5%[10 µM]	0%	6%	14%[13.5 µM]	11%[14.2 µM]
CC(=O)C(Cl)C(=O)Nc1ccccc1 (centres undefined)	·	-8%	·	6%	1.3µM*	-1%
CCc1cc(=O)oc2cc(C)cc(OCC(C)=O)c12	·	8%[10 µM]	·	22%[9.22 µM]	·	-2%
COc1ccc(OC)c(N=c2ssnc2Cl)c1	-15	-68%	3.2µM*	-1%	1.6µM*	-35%
CCOC(=O)c1ccc(Nc2ncccc2[N+](=O)[O-])cc1	·	?	·	36%[9.22 µM]	6%	2%
Fc1cccc(-c2nnn3c2nc(Cl)c2ccccc23)c1	·	-182%	·	?	?	4%
Cc1cccc(NCc2ccc(O)c3ncccc23)c1	·	-1%[10 µM]	·	-2%[9.22 µM]	2.8µM*	16%
COc1ccc(-c2cc(C(=O)N3CC4(C)CC3CC(C)(C)C4)no2)cc1 (centres undefined)	-11	-48%	35µM*	-12%	-15%	6%
Oc1cccc(C(=S)N2CCCCC2)c1	·	34%[10 µM]	·	22%[9.22 µM]	11µM*	5%
O[C@@H](COc1cccc2ccccc12)CN1CCOCC1	·	0%[10 µM]	-2%	·	8%[13.5 µM]	3%[14.2 µM]
Nc1cc(Br)c(N)c(Br)c1	-93*	-4%	-1%	28%	0%	-1%

Screening data (PubChem BioAssay)
